From PubChem BioAssay
AMA1-RON2 inh = qHTS for Inhibitors of AMA1-RON; Towards Development of Antimalarial Drug Lead: Primary Screen; Potency, µM (top dose mostly 58.2 µM), hits mostly inhibitors; actives 0.2% (n = 360,000); AlphaScreen AMA1-biotinylated RON2 peptide binding; Plasmodium falciparum AMA1 (3D7) - RON2 peptide interaction; also: nearly all actives have a fitted effect of over 45% in size
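AMA1 (3D7) with his tag at 25 nM final met compounds first, then biotinylated RON2 peptide at 25 nM; detection used donor plus acceptor beads, 10 µg/mL apiece, read by AlphaScreen after 30 min at room temperature.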
Pf growth 96h = Primary qHTS for delayed death inhibitors of the malarial parasite plastid, 96 hour incubation; actives 6.9% (n = 320,000); P. falciparum luciferase reporter growth, 96 h; Potency, µM (top dose mostly 28.7 µM), hits mostly inhibitors; AID 504834, 2011
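Erythrocytes infected with luciferase-expressing P. falciparum were dispensed at 2% hematocrit and 0.05% parasitemia (final), then incubated with compounds 96 hours at 37 C in 5% CO2. Luminescence after detection reagent addition reported growth.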
Sm TGR inh = qHTS Assay for the Inhibitors of Schistosoma Mansoni Peroxiredoxins | Schistosoma mansoni thioredoxin glutathione reductase (TGR), Q962Y6 | purified TGR, DTNB reduction, TNB absorbance 405 nm | Potency, µM (doses to about 114 µM), hits mostly inhibitors | actives 3% (n = 360,000) | AID 485364, 2010; also: nearly all actives have a fitted effect of over 60% in size
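First, TGR (20 nM dispensed) and NADPH were mixed with compound. Second, a 15 min room-temperature incubation followed. Third, further NADPH and then DTNB were added to start the reaction. Finally, TNB absorbance was monitored kinetically.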
Pf growth 48h = Primary qHTS for delayed death inhibitors of the malarial parasite plastid, 48 hour incubation | P. falciparum luciferase growth in erythrocytes, 48 h | Potency, µM (series often up to 28.7 µM), actives largely listed as inhibitors | actives 5.9% (n = 310,000)
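Erythrocytes infected with P. falciparum carrying an integrated firefly luciferase reporter (2% hematocrit, 0.1% parasitemia final) were exposed to compounds in RPMI 1640 with 0.5% Albumax at 37 C, 5% CO2. Growth inhibition was scored as reduced luminescence.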
NS1 function inh = qHTS Assay for Inhibitors of Influenza NS1 Protein Function; actives 0.4% (n = 270,000); Potency, µM (series often up to 46.1 µM); calls by dose curve; also: actives are rising curves; nearly all actives have a fitted effect of over 50% in size
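A cell-based growth assay was used: compounds that relieve NS1-induced slow growth of budding yeast raise OD600. Assay medium was yeast nitrogen base with ammonium sulphate and -URA supplement, pH 6.0, with 2% galactose.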
Hits are given with their value; i = inactive; ? = inconclusive; nt = no result shown; [ ] = dose if it differs, or a comment. Only some compounds are listed: those with a hit (about 11% of all), similar ones and a draw of the others. Unless noted, calls follow the shape of the dose curve; as a rule, active = well fitted curve in the direction sought with a large enough effect; inconclusive = small, poorly fitted or top-dose-only effect, or another doubt; inactive = no such curve, though single readings can be large; an effect the other way counts as inactive or inconclusive.

SMILES	AMA1-RON2 inh	Pf growth 96h	Sm TGR inh	Pf growth 48h	NS1 function inh
c1ccc(N2CCN(c3ccccc3)C2c2ccncc2)cc1	i	nt	i	13µM	i
Nc1cc(Cl)c2nonc2c1[N+](=O)[O-]	i	i	1.4µM	i	i
CCOC(=O)c1cc(C)n(CC2CCC(C(=O)Nc3cccc(C)c3)CC2)c1C (centres undefined)	nt	nt	i	nt	nt
Cc1cc(=O)n2[nH]c(-c3ccsc3-n3c(C)ccc3C)cc2n1	i	6.6µM	20µM	i	i
COCC1CCN(C(=O)c2ccc3oc(CCCc4ccccc4)nc3c2)C1 (centres undefined)	i	3.7µM	i	i	i
C[C@@H]1CCCCO[C@@H](CN(C)C(=O)Cc2ccccc2)[C@@H](C)CN([C@H](C)CO)C(=O)c2cc(NC(=O)C3CCCCC3)ccc2O1	i	nt	nt	nt	nt
O=[N+]([O-])c1ccc(Nc2nc3ccccc3s2)cc1	nt	nt	nt	nt	i
CC(C(=O)NC1CCCC1)n1c(C2CCCC2)nc2ccccc21 (centres undefined)	i	nt	nt	nt	nt
COc1cc2ccccc2cc1C(=O)Nc1ccc2oc(-c3ccccc3)nc2c1	nt	nt	i	nt	nt
Oc1c(C(c2ccc(Cl)cc2Cl)N2CCN(c3ccccc3)CC2)sc2nc(-c3ccco3)nn12 (centres undefined)	nt	nt	i	nt	nt
O=C(C1CCCN(c2ncnc3c2nc2n3CCCCC2)C1)N1CCN(c2ccc(Cl)cc2)CC1 (centres undefined)	i	i	i	12µM	i
COc1ccc(Cl)cc1NC(=O)Cn1c(=O)n(Cc2ccco2)c(=O)c2cccnc21	nt	nt	i	nt	nt
CCCCn1c(=N)c(C(=O)NC2CCCCC2)cc2c(=O)n3cccc(C)c3nc21	nt	nt	i	nt	nt
C1=C(c2c[nH]c3ccccc23)CCN(Cc2ccccc2)C1	i	i	i	?	nt
CCOC(=O)COc1ccc(S(=O)(=O)c2ccc(OCC(=O)OCC)cc2)cc1	i	?	i	nt	i
Nc1ccc(OCCCc2c(N)nc(N)nc2N)cc1	?	i	i	i	i
Cc1ccc(S(=O)(=O)NCc2ccccc2)cc1C(=O)N1CCN(S(=O)(=O)c2ccccc2F)CC1	i	nt	nt	nt	nt
Cc1ccc(N(C(C)C(=O)N2CCC(C)CC2)S(C)(=O)=O)cc1C (centres undefined)	i	?	i	i	i
CN(C)/C=C/C(=O)c1ccc(OCCN(C)c2ccccn2)cc1	i	i	i	i[0.00184 µM]	i
Oc1ccccc1C1=Nc2ncnn2C(c2ccc(F)cc2)C1 (centres undefined)	i	11.7µM	14.1µM	i	i
COc1ccccc1CC(=O)NC1CCN(Cc2ccccc2)CC1	i	i	i	i	i
Cc1ccc(CN=Cc2[nH]c3ccc(Br)c(Cl)c3c2O)cc1	i	nt	45µM	3.3µM	i
CCN(c1ccc(OC)cc1)S(=O)(=O)c1nnc(NC(=O)c2ccccc2C)s1	nt	nt	i	nt	nt
CCn1c(=NC(=O)C2COc3ccccc3O2)sc2c(C)ccc(OC)c21 (centres undefined)	i	?	i	?	i
COc1ccc(C)cc1NC(=O)C(NS(=O)(=O)c1cccc2nsnc12)c1ccccc1 (centres undefined)	nt	nt	i	nt	nt
SMILES	AMA1-RON2 inh	Pf growth 96h	Sm TGR inh	Pf growth 48h	NS1 function inh
Cc1ccc(N2C(=O)NC(=O)/C(=C\c3ccsc3)C2=O)cc1C	nt	7.38µM	i	i	i
CCCOc1ccc(C(=O)N(Cc2cccs2)C2CCS(=O)(=O)C2)cc1 (centres undefined)	i	i	i	i	i
CCc1nc(SCc2ccccc2C#N)n[nH]1	i	9.3µM	i	i	i
Cc1ccc2nc3c(cc(C(=O)NCCN4CCOCC4)c(=N)n3CCCN3CCOCC3)c(=O)n2c1	i	?	i	12µM	i
O=C(N/N=C/c1ccc(C(=O)O)cc1)C1=NNC(c2ccccc2)(c2ccccc2)C1	i	?	nt	?	i
O=C(c1ccccc1F)N1CCN(S(=O)(=O)c2ccc3c(c2)OCCO3)CC1	i	9.3µM	i	nt	i
Oc1c(C=NCc2ccc(F)cc2)[nH]c2ccc(Br)c(Cl)c12	nt	nt	32µM	2.6µM	i
C1=Nc2c(Nc3ccccc3)ncnc2Oc2ccccc21	i	13µM	i	i	i
CS(=O)(=O)c1nc(S(=O)(=O)c2ccc(Cl)cc2)c(N2CCCCCC2)s1	i	13µM	i	?	i
Cc1c2cnn(CC(=O)N3CCC4(CC3)OCCO4)c(=O)c2c(C)n1Cc1ccccc1F	i	0.01µM	i	i	i
O=C(N/N=C/c1cccc(O)c1)N/N=C/c1cccc(O)c1	i	?	i	?	i
O=C(Nc1nc2ccccc2s1)Nc1ccc([N+](=O)[O-])cc1Cl	nt	1µM	i	?	i
CN1CCN(S(=O)(=O)c2cccc(C(=O)Nc3sc4c(c3-c3nc5ccccc5[nH]3)CCCC4)c2)CC1	i	3.29µM	i	2.94µM	?
COCC(=O)Nc1cccc(Br)c1	i	?	i	i	i
O=[N+]([O-])c1c(Nc2ccc(O)cc2)cc(N2CCOCC2)c2nonc12	i	i	i	i	i
Cc1sc(NC(=O)Cc2ccc3c(c2)OCO3)nc1-c1ccc2c(c1)CCN2C(=O)c1cccc(F)c1	?	6.6µM	i	?	?
COc1cc([C@@H]2c3cc4c(cc3[C@@H](O[C@@H]3O[C@@H]5CO[C@@H](C)O[C@H]5[C@H](O)[C@H]3O)[C@H]3COC(=O)[C@H]23)OCO4)cc(OC)c1O	i	nt	nt	nt	nt
Cc1ccc2nc3c(cc(C(=O)NCCc4ccccc4)c(=N)n3CCN3CCOCC3)c(=O)n2c1	i	i	i	i	i
CCOC(=O)C(NC(=O)c1ccc(F)cc1)(Nc1sc2c(c1C(N)=O)CCC2)C(F)(F)F (centres undefined)	i	?	?	?	i
c1cc2c(c(NC3=NCCN3)c1)CCCC2	nt	10.7µM	nt	?	i
COc1ccc(CNC(=O)CN2C(=O)C(c3ccccc3)Oc3cccnc32)cc1 (centres undefined)	i	?	i	i	i
N#Cc1nc(-c2ccc(OCc3ccc(Cl)cc3)cc2)oc1NCCCn1ccnc1	i	?	i	2.3µM	?
Cc1cc(C)c(S(=O)(=O)n2ccc(-c3ccc(OCCN(C)c4ccccn4)cc3)n2)c(C)c1	i	7.38µM	i	1.85µM	i
CC(C)CCOP(=O)(c1ccc(N(C)C)cc1)C(O)c1c(Cl)cccc1Cl (centres undefined)	i	12µM	i	10µM	i
COc1cc([C@@H]2c3cc4c(cc3[C@@H](OC)[C@H]3COC(=O)[C@H]23)OCO4)cc(OC)c1O	i	12µM	i	10µM	i
SMILES	AMA1-RON2 inh	Pf growth 96h	Sm TGR inh	Pf growth 48h	NS1 function inh
COc1cc(NC(=O)CSc2nnnn2Cc2ccccc2)cc(OC)c1	i	i	i	i	i
COC(=O)CCCC1=CC2=CC(=O)C(C)(OC(=O)C3CCCC3)C(=O)C2=CO1 (centres undefined)	i	i	i	i	i
CCS(=O)(=O)N1CCC2(CC1)OCCN2S(=O)(=O)c1ccc(OC)cc1	i	i	i	i	nt
Cc1ccc(NC(=O)N/C=C/c2ccco2)cc1C	i	i	?	i	i
CC(C)c1ccc(N2C(=O)NC(=O)/C(=C\C=C\c3ccco3)C2=O)cc1	i	i	?	i	nt
COC(=O)CSc1nnc(-c2ccco2)n1Cc1ccco1	i	i	13µM	i	i
